The values below come from PubChem BioAssay (NCI).

Each structure is given as a SMILES string. Compounds without any hit were thinned out: in the full panel of roughly 83,000, 20% have a hit.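 A percent growth of 40 corresponds to 60% growth inhibition; 0 means no net growth; -100 means all cells died. Active threshold: below 10.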 Calls of active or inactive are those of the source.

The test concerns MDA-MB-468 breast. In words: NCI-60 one-dose screen, 48 h (100 = growth as untreated, 0 = no growth, -100 = all killed). The conditions noted are these: 10 µM unless noted.
For `COc1cc(/C=C/C(=O)/C=C(/C=C/c2ccc(OC(C)=O)c(OC)c2)OB(F)F)ccc1OC(C)=O`, the growth is 48.8% (inactive).

In the case of `O=c1c(-c2nc3ccccc3[nH]2)cc2ccccc2n1Cc1cn(Cc2ccccc2Cl)nn1`, the growth was 14.1% (inactive).

In the case of `CC(C)(C)NCCC(O)c1cc2c(Cl)cc(Cl)cc2c2cc(C(F)(F)F)ccc12` (stereo not given), the growth was -85.7% (active).

As to `COc1cc(C(=O)n2nc(-c3cc(OC)c(OC)c(OC)c3)nc2N)cc(OC)c1OC`, the growth was 101% (inactive).

On to `CC/C(=N/NC(N)=O)c1ccccc1`, for which the growth is 103% (inactive).

As for `CC(=O)OCCOc1cc(Cl)c(Cl)cc1Cl`, the growth was 93.9% (inactive).

In the case of `COc1cc2cc(Oc3ccc(NC(=O)Nc4ccc(F)c(C(F)(F)F)c4)cc3)c(C)nc2cc1OCCN1CCCCC1`, the growth was 71.3% (inactive).

Regarding `CCCCCCCCCCCCCCCCCCNC(=O)[C@H]1CSC(c2ccc(OC)c(F)c2)N1` (stereo not given in full), the growth is 76.9% (inactive).

On to `CCCCCCCCCCCCNc1ncnc2[nH]ncc12`, for which the growth is 55.7% (inactive).

Regarding `CC1=C(CCC(C)NCc2ccc(OCCCN3CCCCC3)cc2)C(C)(C)CCC1` (stereo not given), the growth was -92.7% (active).

Regarding `COC(=O)CCCNCCCn1ccc2cc(NCc3cccc(-c4ccccc4)c3C)ccc21`, the growth was 53.4% (inactive).

With `CC(=O)Oc1ccc(C2OC(c3ccc4ccccc4c3OC(C)=O)=NN2C(C)=O)c(OC(C)=O)c1` (stereo not given), the growth was -14.4% (active).

For `C[C@@H](CO)[C@@H]1CCC=C2CC[C@]3(C)[C@H](CC[C@@H]4[C@@]5(C)CCCNC(C)(C)[C@@H]5CC[C@]43C)[C@H]21`, the growth was -15.2% (active).

As to `O=C(O)CCNC1CCCCC1`, the growth is 93.1% (inactive).

Turning to `C[C@@H](Oc1cc(-c2cnn(C3CC4(CCCNC4)C3)c2)cnc1N)c1c(Cl)ccc(F)c1Cl` (stereo not given in full), the growth is -39.3% (active).

As to `CCCN1CCN(c2ccc3nc(-c4ccc5nc(-c6cc(OC)ccc6OC)[nH]c5c4)[nH]c3c2)CC1`, the growth is 114% (inactive).

With `O=S(=O)(Nc1ccc(F)cc1)c1ccc(-c2cnc(C3CC3)o2)cc1`, the growth was 4.54% (active).

Take `ClC(Cl)c1nc(-c2ccccc2)nc2cc(-c3ccccc3)nn12`: the growth was 33.8% (inactive).

As to `COc1ccc(/C=C/C(=O)c2cc(OC)c(OC)c(OC)c2)cc1OCC(=O)Nc1nc2ccc(OC(F)(F)F)cc2s1`, the growth is 55.1% (inactive).

Turning to `O=c1oc2ccc(Br)cc2c(=O)n1-c1ccc(I)cc1F`, the growth was -0.692% (active).

With `Cc1c2cnccc2c(C)c2c1c1cc(CO)ccc1n2C`, the growth was -65.7% (active).

As for `C=C1CCC2C3(C)COC(c4ccccc4)OC3CCC2(C)C1C/C=C1/C(=O)OCC1OC(C)=O` (stereo not given), the growth is 53% (inactive).

As to `CC(=O)O[C@@H]1/C=C/C(=O)N[C@@H](C)CCC/C=C/[C@@H]2CCC[C@H]21`, the growth is 101% (inactive).

For the compound `COc1ccc(-c2nn(-c3ccc(NC(=O)c4ccc(Cl)c(C(F)(F)F)c4)cc3)cc2-c2ccncc2)cc1Cl`, the growth was 9.51% (active).

Regarding `CCCCN(CCCC)CCCNc1c2c(nc3ccc(Cl)cc13)CCCC2`, the growth was 114% (inactive).

With `CC(=O)N[C@H](C(=O)N[C@@H](CCCNC(=N)N)C(=O)N[C@@H](CCCCN)C(=O)N[C@@H](CCCNC(=N)N)C(=O)N[C@]1(C)CCC/C=C\CCC[C@@](C)(C(=O)N[C@@H](CC(C)C)C(=O)N[C@@H](CC(C)C)C(=O)N[C@@H](CCC(N)=O)C(=O)N[C@@H](CCC(=O)O)C(=O)N[C@@H](CCCNC(=N)N)C(=O)N[C@@H](CCC(=O)O)C(=O)N[C@@H](CC(C)C)C(=O)N[C@H](C(=O)N[C@@H](CCC(=O)O)C(N)=O)C(C)C)NC(=O)[C@H](CCCNC(=N)N)NC(=O)[C@H](CC(C)C)NC1=O)C(C)C`, the growth was 109% (inactive).

With `Cc1ccc(NC(=O)c2cccc(CN3CCN(C)CC3)c2)cc1Oc1ccc(-c2[nH]nc3ncnc(N)c23)cc1`, the growth is 51.3% (inactive).

For the compound `Cc1cc2nc(NC(=O)CN3CCN(CCN4C(=O)c5cccc6cccc(c56)C4=O)CC3)sc2cc1C`, the growth was 86.3% (inactive).

Regarding `OC(COc1ccccc1Cl)COc1ccccc1Cl`, the growth was 102% (inactive).

Regarding `COC(=O)C(Cc1ccccc1)NC(=O)NC(=O)NC(=O)CI` (stereo not given), the growth was 82.8% (inactive).

Consider `COc1cccc(C(=O)Nc2ccc(CN3CCc4nc5cc(OC)c(OC)cc5cc43)cc2)c1`, for which the growth was 63.6% (inactive).

With `O=C(Nc1ccccc1F)Nc1ccccc1Cl`, the growth is 76% (inactive).

On to `CCCCN(CCCC)Cc1c(C)[nH]c2cc(OC)ccc2c1=O`, for which the growth was 113% (inactive).

In the case of `COc1ccc(O)c(N=Nc2nccs2)c1`, the growth is 17.5% (inactive).

As to `N=C(N)c1ccc(-c2ccc(-c3cccs3)s2)cc1`, the growth was -80.6% (active).

Regarding `CC(=O)NC(CCC(=O)c1ccccc1)C(=O)O` (stereo not given), the growth was 93.6% (inactive).

For `Nc1nc2c(ncn2C2OC3COP(=O)(O)OC4C(COP(=O)(O)OC2C3O)OC(n2cnc3c(N)ncnc32)C4O)c(=O)[nH]1` (stereo not given), the growth was 116% (inactive).

Regarding `Clc1ccc(/C=C2\CCCC3=C2N=C2SC=NN2C3c2ccc(Cl)cc2)cc1` (stereo not given), the growth is 90.4% (inactive).

On to `COc1ccc2[nH]c(O)c(/C=c3/cc4c(c(-c5ccc(F)cc5)n3)=Nc3ccccc3-4)c2c1`, for which the growth is 67.4% (inactive).

`CCOC(=O)[C@@H](C)C[C@H](Cc1ccccc1)NC(=O)c1csc([C@@H](C[C@H](C(C)C)N(C)C(=O)[C@@H](NC(=O)[C@H]2C[C@H](O[Si](C)(C)C(C)(C)C)CCN2C)C(C)C)OC(C)=O)n1`: the growth is 3.46% [9.25 µM] (active).
